# Source: PubChem BioAssay AID2547 (National Center for Advancing Translational Sciences (NCATS), 2010)
# This is one part of the list. Inconclusive results are not listed. The source made the active and inactive calls. Calls follow the shape of the dose curve; as a rule, active = well fitted inhibition curve with a large enough effect; inconclusive = small, poorly fitted or top-dose-only effect; inactive = flat fitted curve, though single readings scatter.
# Test: Secondary Assay for Inhibitors of Human Galactokinase (GALK): HEK-293 Cell Viability Assay
# Conditions: HEK-293 viability, ATP luminescence (CellTiter-Glo), 24/48 h; series mostly up to 46.1 µM; activity change, negative = cytotoxicity: at the top concentration
# Experimental: NIH Molecular Libraries Probe Production Centers Network [MLPCN] NIH Chemical Genomics Center [NCGC] MLPCN Grant: R03 MH085689-01 Assay Submitter (PI): Kent Lai (University of Utah School of Medicine, 50 N Mario Capecchi Drive, Salt Lake City, UT 84132) NCGC Assay Overview Cytotoxicity of the active compounds in the GALK qHTS screen (AID 1868) was assessed using the CellTiter-Glo Luminescent Cell Viability Assay kit (Promega, USA) in the HEK-293 (ATCC) cell line. CellTiter-Glo measures the intracellular ATP present in metabolically active cells using Ultra-Glo as the luciferase to detect ATP levels. In brief, the luciferase in the buffer catalyzes the oxidation of luciferin to oxyluciferin and light which is dependent on ATP. […] Wells treated with various concentrations of cycloheximide (Sigma) and DMSO, and wells with media alone were used as positive and negative controls, respectively. […] [1] http://www.promega.com/tbs/tb288/tb288.pdf
# NCGC Assay Protocol Summary: HEK-293 cells were grown in a flask up to 80% confluence. Cells were trypsinized, washed, and resuspended in MEM Eagle + 10% FBS + 1% pen-strep media at a concentration of 120 cells/uL. Five uL/well of cell solution was dispensed into a 1536-well assay plates (Greiner, solid white medium-binding plates) with Aurora Discovery BioRAPTR Flying Reagent Dispenser (FRD; Beckton-Dickenson). Cells were pre-incubated at 37 degree Celsius, 5% CO2 for four hours. Compound and control solutions (23nL) were then transferred to the assay plate using the Kalypsys 1536-pin tool. Assay plates were re- incubated at 37 degree Celsius, 5% CO2. After 24 or 48 hours, five uL of CellTiter Glo detection reagent was added. Luminescence signal was read with Perkin Elmer ViewLux plate reader after 30 min room temperature incubation.
# % is scaled to controls: 0 for no effect and ±100 for the full control effect; potency is read from the fitted curve at half-maximal effect.
SMILES,"activity change, negative = cytotoxicity",Potency
COc1cccc2cc(-c3cc(=O)oc4cc(C)c(O)cc34)oc12,3.01% (inactive),–
O=C(Nc1nnc(S(=O)(=O)N2CCOCC2)s1)c1cccc(Br)c1,-11% (inactive),–
Oc1c(Cl)cc(Cl)c(Cl)c1Cc1c(O)c(Cl)cc(Cl)c1Cl,–,7.91 µM (active)
O=C1Nc2ccc([N+](=O)[O-])cc2C1=Nc1cccc(CO)c1,-8.73% (inactive),–
CCS(=O)(=O)C1=NSC2=NC(=O)/C(=C\c3ccc(OS(=O)(=O)c4ccccc4)cc3)C(=N)N21,2.94% (inactive),–
N#Cc1c(N2CCCCC2)nc(N)c2c(N)nc(SCC(=O)O)cc12,-0.364% (inactive),–
O=C1CCCC2=C1[C@@]1(CCC(c3ccccc3)C1)N=C(Nc1nc3ccccc3o1)N2 (some centres undefined),-26.3% (inactive),–
N#C/C(=C(/O)Cc1cccc2ccccc12)c1nc2ccccc2s1,-2.32% (inactive),–
CCOC(=O)c1c(C)[nH]c2c1-c1ccccc1C(=O)C2=O,–,11.2 µM (active)
